Measured values from ChEMBL document CHEMBL1157539, “Thousands of chemical starting points for antimalarial lead identification” (Nature, 2010).

What follows are compounds tested on HepG2 (assay: GSK_TCMDC: Percent inhibition of human HepG2 cell line. Test compounds present at 10uM.).
Type: functional

SMILES	Inhibition [%]
COc1cc(Nc2nccc(N3CCC(NC(=O)C(C)c4ccc(Cl)cc4)C3)n2)cc(OC)c1OC (stereo not given)	2
Cc1cccc(Nc2c(-c3cc(Br)ccc3O)nc3ncccn23)c1	0
O=C(Nc1cccc(N2CCC(NCCCc3ccncc3)CC2)c1)c1cccc(C(F)(F)F)c1	11
Cc1[nH]cnc1-c1cccc(NC(=O)c2cc3ccccc3s2)c1	5
COc1ccc(NC(=O)c2cc(NC(=O)C3(N)CC3)c(=O)n(Cc3ccc(C(N)=O)cc3)c2)cc1.O=C(O)C(F)(F)F	21
Cc1ccc(NC(=O)c2ccc3ncccc3c2)cc1OC1CCN(Cc2ccco2)C1.O=C(O)C(F)(F)F (stereo not given)	9
CO/C(=C\C=C\c1cc2cc(Cl)c(Cl)cc2[nH]1)C(=O)NCCCN(C)CCN(C)c1ccccc1	38
COc1ccccc1Cn1ccnc1SCC(=O)Nc1cccc(C(F)(F)F)c1	0
N#Cc1ccc2c(c1)CCN(CCCn1c(-c3ccc4ccccc4c3)nc3ccncc31)CC2	38
O=c1cc(NCCCNCc2cccc(C(F)(F)F)c2Cl)[nH]c2ccccc12	0
CNCCCNCc1ccc(-c2ccc(F)c(Cl)c2)o1.Cl	22
CCCCCN1CCCN(Cc2cccc(NC(=O)c3cc4ccccc4s3)c2)CC1.O=C(O)C(F)(F)F	29
CCOc1ccc2nc3cc(NC(=O)c4ccco4)ccc3c(N)c2c1	36
COc1cc(C(=O)N2C(c3nccs3)C(C(=O)N(OC)C(C)c3ccccc3)CC2(CC(C)C)C(=O)OC(C)(C)C)ccc1C(C)(C)C (stereo not given)	12
O=C(Nc1cccc(CN2CCCN(Cc3ccsc3)CC2)c1)c1ccc(-c2ccccc2)cc1.O=C(O)C(F)(F)F	30
CNC(=O)Cc1ccc(C(=O)Nc2cccc(-c3cccc(-c4nc5cccc(C)c5[nH]4)c3)c2)cc1	15
O=C(O)C(F)(F)F.O=C(c1cccs1)N(Cc1cccc(-c2ccc(CNCCc3ccccc3)cc2)c1)C1CCN(Cc2ccccc2)CC1	3
COc1ccc(O)cc1Cc1cnc2nc(N)nc(N)c2c1C	67
CNS(=O)(=O)c1ccc(NC(=O)c2cc(-c3cccnc3)nc3ccc(Br)cc23)cc1	9
CCOC(=O)NCCSC(C)(C)[C@H](NC(=O)[C@H](Cc1cc2ccccc2s1)[C@H](CC)N(O)C=O)C(=O)Nc1nccs1	11

SMILES	Inhibition [%]
COc1ccc(CNC2CCN(C)CC2)cc1-c1ccc(S(=O)(=O)NC2CCC2)c(F)c1.O=C(O)C(F)(F)F	96
Cc1[nH]c(C)c(-c2ccc(Br)cc2)c(=O)c1Cl	22
CCNc1cc(C(=O)N[C@@H](Cc2ccccc2)[C@H](O)CNC2CCC(F)(F)CC2)c(F)c(N2CCCCS2(=O)=O)c1.O=CO	0
Oc1ccc2ccccc2c1C=NNc1nc(=Nc2ccccc2)[nH]c(=Nc2ccccc2)[nH]1	55
Cc1ccc(NS(=O)(=O)c2ccc(C(C)N3CCC(N4CCCCC4)CC3)cc2)cc1C (stereo not given)	66
CS(=O)(=O)c1ccc(-c2cnc(N)c(-c3cccc(CO)c3)c2)cc1	0
CCN(CC1CCN(CC2(O)CCOCC2)CC1)c1cc(C)nc(Nc2ccc(Cl)cc2)n1	34
CCCCCc1cc(OC(=O)CCCN(CC)CC)c2c(c1)OC(C)(C)C=C2C1=CCN(Cc2ccc3ccccc3c2)CC1	94
CC(=O)Nc1ccc(C(=O)Nc2cccc(-c3ccc(-c4nc5cc(F)ccc5[nH]4)s3)c2)cn1	33
Cc1cc(C=C2SC(=Nc3ccccc3)N(C3CCCC3)C2=O)c(C)n1-c1ccc(Cl)cc1	0
CCN(CC)CCN(Cc1ccc(-c2ccc(C(F)(F)F)cc2)cc1)C(=O)Cn1c(CCc2ccccc2F)nc(=O)c2ccccc21.O=C(O)C(O)C(O)C(=O)O	39
O=C(Nc1ccc(Cn2ncc(N3CCCNCC3)c(Cl)c2=O)cc1)Nc1ccc(OCc2ccccc2)cc1.O=C(O)C(F)(F)F	15
Cl.Clc1cnc2ccc3c(c2c1CCN1CCC(NCc2cc4c(cn2)OCCO4)CC1)OCCO3	3
CCC[C@@H]([C@@H](CC1CCCCC1)C(=O)N[C@H](C(=O)Nc1nccs1)[C@H](C)O)N(O)C=O	0
Cl.O=C(NC1CCC(CCN2Cc3ccc(Br)cc3C2)CC1)c1cccc(-c2cccnc2)c1 (stereo not given)	14
Cc1cccc2nc(-c3ccc(-c4cccc(CNCCCNS(C)(=O)=O)c4)cc3)[nH]c12.O=C(O)C(F)(F)F	5
CCCCCN1CCC(NS(=O)(=O)c2cccc(C(=O)Nc3ccc(C(F)(F)F)cc3)c2)C1.O=C(O)C(F)(F)F (stereo not given)	45
Br.Oc1ccc(CNCCCCCCNCCc2ccc(Cl)cc2)cc1O	2
Cn1ccc2c3c(N)nc(N)nc3ccc21	59
O=C(Nc1cc(C(F)(F)F)cc(C(F)(F)F)c1)c1cc(C(F)(F)F)cc(C(F)(F)F)c1	21
